Whole data set: some 33,000 sequences, median “e-score” near -0.037, cut for the highest 2% near 0.34. What follows is part of a selection rich in the highest values, with near analogues and random picks from the rest.

In the experiment the target is T1, GST-Rok (full length) (Bacillus subtilis subsp. subtilis str. …, UniProt O34857 1-191).
T1 sequence: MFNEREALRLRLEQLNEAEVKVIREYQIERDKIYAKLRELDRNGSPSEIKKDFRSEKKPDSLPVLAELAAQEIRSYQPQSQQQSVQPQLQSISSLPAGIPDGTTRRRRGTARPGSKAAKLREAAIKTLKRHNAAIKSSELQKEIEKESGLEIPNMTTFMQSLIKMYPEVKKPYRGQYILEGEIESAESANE
Put plainly: protein binding microarray; Rok is a gene silencer of Bacillus subtilis; high values mean tight binding. Conditions: protein: recombinant; tags: GST (pTH5325, pDEST15-Magic modified); dsDNA, one strand shown. In outline:
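Every oligonucleotide joins a 25-mer constant primer to a 35-mer variable part drawn from a de Bruijn sequence of order 10, so each non-palindromic 8-mer appears at least 32 times and each palindromic 8-mer 16 times. The preference for every 8-mer is reported as a unitless, rank-based enrichment score (E-score). This score spans 0.5 for the most favored 8-mer to −0.5 for the most disfavored.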
Turning to TGATAAAA, the binding signal amounted to 0.27 E-score.

Consider AGTCATAC, for which the binding signal stood at 0.018 E-score.

With AATATACA, the binding signal stood at 0.388 E-score.

With CCTATAGA, the binding signal is 0.0582 E-score.

On to CTATACCA, for which the binding signal is 0.258 E-score.

AAGCAAAA: the binding signal was found to be 0.0376 E-score.

As to GACTTTCA, the binding signal was -0.125 E-score.

AATCTACC: the binding signal stood at 0.437 E-score.

For the sequence AGTTAAGC, the binding signal was -0.0477 E-score.

Turning to CAAACAAC, the binding signal turned out to be 0.00627 E-score.

As for GTACTTTA, the binding signal worked out at 0.377 E-score.

Turning to ATGGCTTA, the binding signal worked out at 0.0565 E-score.

Regarding CTGAGATA, the binding signal is 0.0758 E-score.

Take ATCTATTG: the binding signal was found to be 0.282 E-score.

For the sequence TCGGTGAA, the binding signal stood at -0.0505 E-score.

For GCTAGTTA, the binding signal amounted to 0.337 E-score.

With AATTTTAG, the binding signal was 0.222 E-score.

In the case of AGTATATG, the binding signal was 0.264 E-score.

Take GAGCTACA: the binding signal was determined as 0.0398 E-score.

For CCTCACAG, the binding signal is -0.0675 E-score.

ATAACTAC: the binding signal turned out to be 0.316 E-score.

In the case of CACGTCAA, the binding signal worked out at 0.00857 E-score.

With ATATAAAT, the binding signal is 0.422 E-score.

As for GATATTTA, the binding signal turned out to be 0.351 E-score.

AGATTAAC: the binding signal is 0.181 E-score.

For AAGCCTGA, the binding signal was found to be -0.131 E-score.

Consider ACTAATAT, for which the binding signal was 0.385 E-score.

In the case of CTTATGAC, the binding signal came out at 0.247 E-score.

For GAAATACA, the binding signal was 0.184 E-score.

For the sequence AAACTACA, the binding signal was found to be 0.408 E-score.

In the case of ACTTGTCT, the binding signal came to -0.00713 E-score.

As to ATACGGTA, the binding signal turned out to be 0.348 E-score.

Turning to AAGTGGTC, the binding signal was determined as -0.0764 E-score.

As for AATAAGAA, the binding signal was 0.209 E-score.

Regarding ATCTAATG, the binding signal was 0.241 E-score.

TCCTACCA: the binding signal turned out to be 0.175 E-score.

For the sequence AAATAGCT, the binding signal came out at 0.379 E-score.

As for ATACCGAG, the binding signal worked out at 0.116 E-score.

For CTAGGTCA, the binding signal came to -0.0595 E-score.

Turning to TAGCCCAA, the binding signal amounted to -0.0264 E-score.

Regarding GGTCTACA, the binding signal was 0.0329 E-score.

For CTAATTTC, the binding signal worked out at 0.162 E-score.

For AGTAGCTC, the binding signal is 0.0983 E-score.

Consider AAACTAAA, for which the binding signal was found to be 0.324 E-score.

As for CTATTTTA, the binding signal was 0.325 E-score.

For the sequence AACTACAC, the binding signal came to 0.335 E-score.

Take CAATTTAA: the binding signal came out at 0.152 E-score.

For CCAAACCA, the binding signal worked out at -0.0489 E-score.

In the case of GAAACTTC, the binding signal is 0.224 E-score.

In the case of GACTAATA, the binding signal was determined as 0.225 E-score.

For the sequence AAAACTAA, the binding signal was 0.254 E-score.

Regarding AGAAACTG, the binding signal is 0.12 E-score.

For the sequence ATGTCGCG, the binding signal was -0.0435 E-score.

For ATAACATG, the binding signal is 0.152 E-score.

As for CTACGGTA, the binding signal was 0.175 E-score.

On to GAGAAATA, for which the binding signal worked out at 0.305 E-score.

CTATGTCA: the binding signal was determined as 0.225 E-score.

Consider CTAGCTAC, for which the binding signal came out at 0.198 E-score.

As to ATAGAATG, the binding signal was 0.181 E-score.

Regarding CATATAGA, the binding signal was 0.133 E-score.

Regarding ATCTACGG, the binding signal worked out at 0.158 E-score.

On to TAAATAAA, for which the binding signal was 0.231 E-score.

As for TGACTACA, the binding signal amounted to 0.197 E-score.

As for ATAATTAG, the binding signal turned out to be 0.317 E-score.

On to ACATATGG, for which the binding signal was determined as 0.168 E-score.

Regarding GCTGAAAA, the binding signal is -0.146 E-score.

With CTACTATC, the binding signal is 0.323 E-score.

Turning to GAATATCA, the binding signal was found to be 0.18 E-score.

As for CGAACTGC, the binding signal is -0.11 E-score.

As to CGGCGAAG, the binding signal is 0.0313 E-score.

ATAATGTA: the binding signal is 0.4 E-score.

For GTACTGTA, the binding signal stood at 0.155 E-score.

Regarding TCAGGACA, the binding signal is -0.136 E-score.

With AAAAGGAG, the binding signal was determined as -0.188 E-score.

On to ACATACTG, for which the binding signal was 0.141 E-score.

With CTTATACA, the binding signal was 0.283 E-score.

Turning to CTAATGTA, the binding signal is 0.184 E-score.

ACTAGCTA: the binding signal came out at 0.347 E-score.

For GATCGAAA, the binding signal stood at -0.0281 E-score.

In the case of AAGTATAG, the binding signal was determined as 0.127 E-score.

For the sequence AGTTCCAT, the binding signal was found to be 0.0525 E-score.

With CTTAACTA, the binding signal was 0.313 E-score.

Regarding ATATATAT, the binding signal worked out at 0.471 E-score.

ACTTTCTC: the binding signal amounted to 0.0817 E-score.

Take CATATCGA: the binding signal was found to be 0.0224 E-score.

Take CCTAGAAA: the binding signal was determined as 0.0461 E-score.

With AAAACTCC, the binding signal came out at 0.0005 E-score.

For ACTAGAAC, the binding signal was 0.296 E-score.

For AGAAACAA, the binding signal was found to be 0.253 E-score.

In the case of AATATTCT, the binding signal stood at 0.338 E-score.

For the sequence TATGTCGA, the binding signal is 0.132 E-score.

For the sequence CACTACAA, the binding signal is 0.143 E-score.

For the sequence ATTGTACC, the binding signal turned out to be 0.239 E-score.

As to ATTCTAGC, the binding signal was 0.257 E-score.

Take TACGACCA: the binding signal is -0.0634 E-score.

ATTATCTC: the binding signal is -0.0512 E-score.

For the sequence GGTATTTA, the binding signal was 0.356 E-score.

As for CATAGCCG, the binding signal is -0.0675 E-score.

For CTGCCCAC, the binding signal is -0.168 E-score.

Turning to ATGTAAAT, the binding signal amounted to 0.376 E-score.

For the sequence CACTTTTC, the binding signal was 0.0315 E-score.

As to CTAATCTC, the binding signal is 0.0718 E-score.

Take ATCGGTCA: the binding signal stood at 0.0381 E-score.

For ATAACTTA, the binding signal was found to be 0.265 E-score.

Consider ATACAATC, for which the binding signal was 0.192 E-score.

With AACGAATT, the binding signal was determined as 0.325 E-score.

As for ATGGTAGG, the binding signal was found to be 0.243 E-score.

In the case of GGTAGTAC, the binding signal amounted to 0.339 E-score.

AAACGTCT: the binding signal is -0.171 E-score.

For ACCTATGA, the binding signal is 0.118 E-score.

As to CTACCAAC, the binding signal was 0.164 E-score.

With CTATATCC, the binding signal turned out to be 0.0894 E-score.

Take AAGTAACA: the binding signal came out at 0.207 E-score.

On to GCGCAGAA, for which the binding signal was -0.0702 E-score.

With AGACTACC, the binding signal is 0.249 E-score.

With ACCGGTGG, the binding signal is -0.196 E-score.

For the sequence TATACAAA, the binding signal came to 0.402 E-score.

As for ATAACTAT, the binding signal turned out to be 0.407 E-score.

As to TCTACTAA, the binding signal came to 0.353 E-score.

For the sequence CGTGAACA, the binding signal amounted to 0.0255 E-score.

For the sequence AGATAGAG, the binding signal was determined as 0.026 E-score.

As to CAGGACGG, the binding signal worked out at -0.164 E-score.

Regarding CCGATATA, the binding signal is 0.297 E-score.

Consider ATATTTAA, for which the binding signal came to 0.387 E-score.

In the case of AAACATAG, the binding signal was found to be 0.247 E-score.

Turning to CACTCTCA, the binding signal was found to be -0.109 E-score.

Consider ACATAGAT, for which the binding signal amounted to 0.346 E-score.

Take ATTACTAG: the binding signal was determined as 0.398 E-score.

With AGTTACTA, the binding signal came to 0.345 E-score.

Turning to GTATACGA, the binding signal stood at 0.179 E-score.

With AAGGACGA, the binding signal is -0.157 E-score.

Turning to ACTAGATG, the binding signal is 0.339 E-score.

Turning to GGTACTAC, the binding signal turned out to be 0.212 E-score.

With ATACCTAG, the binding signal was found to be 0.31 E-score.

In the case of ATTATATC, the binding signal came out at 0.377 E-score.

In the case of AAATTACG, the binding signal was 0.194 E-score.

For GTAAAATA, the binding signal was found to be 0.328 E-score.

In the case of AAATAGTG, the binding signal is 0.231 E-score.

In the case of CGCATCGC, the binding signal worked out at -0.115 E-score.

On to CAATAATG, for which the binding signal is 0.0655 E-score.

Consider AACTTCTT, for which the binding signal was -0.00379 E-score.

For the sequence ATATTTGC, the binding signal was 0.285 E-score.

For CAAGAAAA, the binding signal is -0.0182 E-score.

Turning to AGTTTGTA, the binding signal was determined as 0.391 E-score.

Take TGATGCAA: the binding signal came to -0.0283 E-score.

CTACTATA: the binding signal was 0.399 E-score.

Regarding ATCTGGTC, the binding signal was -0.135 E-score.

As to AGTAAATG, the binding signal was 0.19 E-score.

With CATTATAG, the binding signal was determined as 0.255 E-score.

Take CCTATGCC: the binding signal was -0.0371 E-score.

In the case of GTATATTA, the binding signal came to 0.391 E-score.

As for AGCTACAC, the binding signal stood at 0.191 E-score.

With TATATTAA, the binding signal was 0.364 E-score.

As to AGTACGCA, the binding signal amounted to 0.194 E-score.

For the sequence GAACTCGC, the binding signal stood at -0.0505 E-score.

In the case of AATAGATC, the binding signal amounted to 0.14 E-score.

For the sequence ACGTTCTC, the binding signal amounted to 0.0202 E-score.

Turning to CATGATCC, the binding signal is 0.0194 E-score.

For the sequence AATTCTAC, the binding signal turned out to be 0.435 E-score.

With CGATAGAA, the binding signal came out at 0.344 E-score.

Turning to AATTTACG, the binding signal was determined as 0.292 E-score.

For the sequence TCGAGAAA, the binding signal worked out at 0.135 E-score.

For the sequence AGATAGAC, the binding signal came to 0.108 E-score.

As for AACATACG, the binding signal came out at 0.205 E-score.

On to CAAAGACC, for which the binding signal is -0.0604 E-score.

As for AGTACGCC, the binding signal was -0.149 E-score.

With CGTAGTAG, the binding signal is 0.204 E-score.

Take GATTTCTA: the binding signal turned out to be 0.3 E-score.

In the case of GAGACTGA, the binding signal was 0.0243 E-score.

For ACTATTAT, the binding signal is 0.386 E-score.

On to CTTGTTTC, for which the binding signal turned out to be 0.0903 E-score.

Consider ATAGATAT, for which the binding signal was 0.374 E-score.
